Structures can show the parent of a compound that is named as a salt.
Test system: Drosophila S2 cl14 SmoIP sensor cells
Assay: normalized SmoIP GFP fluorescence (untreated unstimulated = 0%, untreated Hh-stimulated = 100%); higher = more Smo activation sensor fluorescence
Settings: stimulation: Hh conditioned medium (+Hh); compound concentration: 2 uM; 24 h
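Note: flow cytometry read-out as median GFP intensity of gated cells, compounds added 30 min before Hh-conditioned or mock medium, mock-treated cells serving as unstimulated baseline.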

Row | Structure (SMILES) | normalized SmoIP GFP fluorescence
1 | CNC(CC(=O)O)C(=O)O (stereo not drawn) [nmda-n-methyl-d-aspartic-acid] | 101%
2 | CCOC(=O)[C@H](CCc1ccccc1)N[C@@H](C)C(=O)N1CCC[C@H]1C(=O)O [Enalapril-maleate(Vasotec)] | 97.8%
3 | CC1(C)CCC(CN2CCN(c3ccc(C(=O)NS(=O)(=O)c4ccc(NCC5CCOCC5)c([N+](=O)[O-])c4)c(Oc4cnc5[nH]ccc5c4)c3)CC2)=C(c2ccc(Cl)cc2)C1 | 104%
4 | O=C(O)Cc1ccccc1Nc1c(Cl)cccc1Cl [Diclofenac-sodium] | 110%
5 | CC(=O)c1cc([N+](=O)[O-])c(Sc2cccc(Cl)c2Cl)s1 | 108%
6 | Cc1cc(C2CCCCC2)n(O)c(=O)c1 [ciclopirox-ethanolamine] | 101%
7 | CCc1cncnc1N1CCN(Cc2nc3ccc(C(F)(F)F)cc3[nH]2)CC1 | 121%
8 | Nc1cccc2c1C(=O)N(C1CCC(=O)NC1=O)C2=O (stereo not drawn) [Pomalidomide(CC-4047)] | 103%
9 | CN1CCN2c3ccccc3Cc3ccccc3C2C1 (stereo not drawn) [Mianserin-hydrochloride] | 115%
10 | CC1(COc2ccc3c(c2)ncn3-c2ccc3cccc(N4CCC(N)CC4)c3n2)COC1 | 260%
11 | CC(C)(Oc1ccc(C2CC2(Cl)Cl)cc1)C(=O)O (stereo not drawn) [ciprofibrate] | 108%
12 | O=C(/C=C\n1cnc(-c2cc(C(F)(F)F)cc(C(F)(F)F)c2)n1)NNc1cnccn1 | 109%
13 | C#CCN[C@@H]1CCc2ccccc21 [rasagiline-mesylate] | 120%
14 | N#CC1(c2ccc(NC(=O)c3cccnc3NCc3ccncc3)cc2)CCCC1 [Apatinib-YN968D1] | 96.7%
15 | CC(C)c1cc(-c2n[nH]c(=O)n2-c2ccc3c(ccn3C)c2)c(O)cc1O [ganetespib-sta-9090] | 103%
16 | Cc1ccccc1C(C(=O)NC1CCCCC1)N(C(=O)Cn1ccnc1C)c1cccc(F)c1 (stereo not drawn) | 111%
17 | CN[C@@H](C)C(=O)N[C@H](C(=O)N1CCC[C@H]1C(=O)Nc1snnc1-c1ccccc1)C1CCCCC1 | 85.6%
18 | Cc1cccc(-c2[nH]c(C(C)(C)C)nc2-c2ccc3c(c2)OCO3)n1 | 133%
19 | Cc1ccc(C(=O)NCCCCCC(=O)Nc2ccccc2N)cc1 [rg2833-rgfp109] | 101%
20 | c1ccc(-c2[nH]ncc2-c2ccnc3ccccc23)nc1 | 101%

Row | Structure (SMILES) | normalized SmoIP GFP fluorescence
21 | CCc1cccc(CC)c1NC(=O)N1Cc2[nH]nc(NC(=O)c3ccc(N4CCN(C)CC4)cc3)c2C1 | 121%
22 | CC1(C)CCC2=C(O1)c1ccccc1C(=O)C2=O [beta-lapachone] | 113%
23 | Cc1ccc2c(c1)C(=O)C1(O)CCN(c3ccccc3)C1=N2 (stereo not drawn) [blebbistatin] | 105%
24 | C[C@@H](NCCCc1cccc(C(F)(F)F)c1)c1cccc2ccccc12 [Cinacalcet-hydrochloride] | 104%
25 | COc1ccc2c(Oc3ccc(NC(=O)c4c(C)n(CC(C)(C)O)n(-c5ccccc5)c4=O)nc3)ccnc2c1 | 158%
26 | Nc1ccccc1NC(=O)c1ccc(CNC(=O)OCc2cccnc2)cc1 | 203%
27 | CN(C)CCN(Cc1ccccc1)c1ccccn1 [tripelennamine-hydrochloride] | 112%
28 | O=C(Nc1ccc(S(=O)(=O)Nc2ccccc2Cl)c(Cl)c1)c1ccccn1 | 131%
29 | COc1cc2nccc(Oc3ccc(NC(=O)Nc4cc(C)on4)c(Cl)c3)c2cc1OC | 111%
30 | COc1ccc(COc2cc3oc(=O)c4cc(C(C)O)ccc4c3cc2OC)cc1 (stereo not drawn) [Palomid-529-P529] | 134%
31 | NC(=O)c1ccc(-c2nc(-c3ccccn3)c(-c3ccc4c(c3)OCO4)[nH]2)cc1 | 130%
32 | O=C1c2ccc(Nc3ccc(F)cc3F)cc2CCc2ccc(OC[C@H](O)CO)cc21 [skepinone-l] | 101%
33 | CC(=O)Oc1cc(C(F)(F)F)ccc1C(=O)O [triflusal] | 111%
34 | N#CC[C@H](C1CCCC1)n1cc(-c2ncnc3[nH]ccc23)cn1 | 112%
35 | CN(C)C1CCN(C(=O)c2ccc(NC(=O)Nc3ccc(-c4nc(N5CCOCC5)nc(N5CCOCC5)n4)cc3)cc2)CC1 | 53%
36 | CC(C)C(=O)Oc1ccc(CO)cc1[C@H](CCN(C(C)C)C(C)C)c1ccccc1 [Fesoterodine-fumarate-Toviaz] | 110%
37 | c1ccc2c(CC3=NCCN3)cccc2c1 [Naphazoline-hydrochloride-Naphcon] | 118%
38 | CN(c1ncccc1CNc1nc(Nc2ccc3c(c2)CC(=O)N3)ncc1C(F)(F)F)S(C)(=O)=O | 196%
39 | O=C(O)Cc1cccc(OCCCN(Cc2cccc(C(F)(F)F)c2Cl)CC(c2ccccc2)c2ccccc2)c1 | 130%

Same assay, conditions: stimulation: mock conditioned medium (-Hh); compound concentration: 2 uM; 24 h

Row | Structure (SMILES) | normalized SmoIP GFP fluorescence
40 | CNC(CC(=O)O)C(=O)O (stereo not drawn) [nmda-n-methyl-d-aspartic-acid] | -3.16%
41 | CCOC(=O)[C@H](CCc1ccccc1)N[C@@H](C)C(=O)N1CCC[C@H]1C(=O)O [Enalapril-maleate(Vasotec)] | -15.1%
42 | CC1(C)CCC(CN2CCN(c3ccc(C(=O)NS(=O)(=O)c4ccc(NCC5CCOCC5)c([N+](=O)[O-])c4)c(Oc4cnc5[nH]ccc5c4)c3)CC2)=C(c2ccc(Cl)cc2)C1 | -2.82%
43 | O=C(O)Cc1ccccc1Nc1c(Cl)cccc1Cl [Diclofenac-sodium] | 4.03%
44 | CC(=O)c1cc([N+](=O)[O-])c(Sc2cccc(Cl)c2Cl)s1 | -4.24%
45 | Cc1cc(C2CCCCC2)n(O)c(=O)c1 [ciclopirox-ethanolamine] | -0.264%
46 | CCc1cncnc1N1CCN(Cc2nc3ccc(C(F)(F)F)cc3[nH]2)CC1 | 0.966%
47 | Nc1cccc2c1C(=O)N(C1CCC(=O)NC1=O)C2=O (stereo not drawn) [Pomalidomide(CC-4047)] | 10.4%
48 | CN1CCN2c3ccccc3Cc3ccccc3C2C1 (stereo not drawn) [Mianserin-hydrochloride] | 4.04%
49 | CC1(COc2ccc3c(c2)ncn3-c2ccc3cccc(N4CCC(N)CC4)c3n2)COC1 | 77.9%
50 | CC(C)(Oc1ccc(C2CC2(Cl)Cl)cc1)C(=O)O (stereo not drawn) [ciprofibrate] | -5.35%
51 | O=C(/C=C\n1cnc(-c2cc(C(F)(F)F)cc(C(F)(F)F)c2)n1)NNc1cnccn1 | 1.33%
52 | C#CCN[C@@H]1CCc2ccccc21 [rasagiline-mesylate] | -13.4%
53 | N#CC1(c2ccc(NC(=O)c3cccnc3NCc3ccncc3)cc2)CCCC1 [Apatinib-YN968D1] | -1.34%
54 | CC(C)c1cc(-c2n[nH]c(=O)n2-c2ccc3c(ccn3C)c2)c(O)cc1O [ganetespib-sta-9090] | -1.56%
55 | Cc1ccccc1C(C(=O)NC1CCCCC1)N(C(=O)Cn1ccnc1C)c1cccc(F)c1 (stereo not drawn) | -1.97%
56 | CN[C@@H](C)C(=O)N[C@H](C(=O)N1CCC[C@H]1C(=O)Nc1snnc1-c1ccccc1)C1CCCCC1 | 4.68%
57 | Cc1cccc(-c2[nH]c(C(C)(C)C)nc2-c2ccc3c(c2)OCO3)n1 | -6.97%
58 | Cc1ccc(C(=O)NCCCCCC(=O)Nc2ccccc2N)cc1 [rg2833-rgfp109] | -3.05%
59 | c1ccc(-c2[nH]ncc2-c2ccnc3ccccc23)nc1 | 0.247%

Row | Structure (SMILES) | normalized SmoIP GFP fluorescence
60 | CCc1cccc(CC)c1NC(=O)N1Cc2[nH]nc(NC(=O)c3ccc(N4CCN(C)CC4)cc3)c2C1 | 3.18%
61 | CC1(C)CCC2=C(O1)c1ccccc1C(=O)C2=O [beta-lapachone] | -0.264%
62 | Cc1ccc2c(c1)C(=O)C1(O)CCN(c3ccccc3)C1=N2 (stereo not drawn) [blebbistatin] | -0.378%
63 | C[C@@H](NCCCc1cccc(C(F)(F)F)c1)c1cccc2ccccc12 [Cinacalcet-hydrochloride] | 5.98%
64 | COc1ccc2c(Oc3ccc(NC(=O)c4c(C)n(CC(C)(C)O)n(-c5ccccc5)c4=O)nc3)ccnc2c1 | -1.11%
65 | Nc1ccccc1NC(=O)c1ccc(CNC(=O)OCc2cccnc2)cc1 | 6.74%
66 | CN(C)CCN(Cc1ccccc1)c1ccccn1 [tripelennamine-hydrochloride] | -3.9%
67 | O=C(Nc1ccc(S(=O)(=O)Nc2ccccc2Cl)c(Cl)c1)c1ccccn1 | 3.4%
68 | COc1cc2nccc(Oc3ccc(NC(=O)Nc4cc(C)on4)c(Cl)c3)c2cc1OC | 1.89%
69 | COc1ccc(COc2cc3oc(=O)c4cc(C(C)O)ccc4c3cc2OC)cc1 (stereo not drawn) [Palomid-529-P529] | -15.8%
70 | NC(=O)c1ccc(-c2nc(-c3ccccn3)c(-c3ccc4c(c3)OCO4)[nH]2)cc1 | -2.96%
71 | O=C1c2ccc(Nc3ccc(F)cc3F)cc2CCc2ccc(OC[C@H](O)CO)cc21 [skepinone-l] | -4.13%
72 | CC(=O)Oc1cc(C(F)(F)F)ccc1C(=O)O [triflusal] | -4.58%
73 | N#CC[C@H](C1CCCC1)n1cc(-c2ncnc3[nH]ccc23)cn1 | 1.03%
74 | CN(C)C1CCN(C(=O)c2ccc(NC(=O)Nc3ccc(-c4nc(N5CCOCC5)nc(N5CCOCC5)n4)cc3)cc2)CC1 | -21.4%
75 | CC(C)C(=O)Oc1ccc(CO)cc1[C@H](CCN(C(C)C)C(C)C)c1ccccc1 [Fesoterodine-fumarate-Toviaz] | -4.53%
76 | c1ccc2c(CC3=NCCN3)cccc2c1 [Naphazoline-hydrochloride-Naphcon] | -11.6%
77 | CN(c1ncccc1CNc1nc(Nc2ccc3c(c2)CC(=O)N3)ncc1C(F)(F)F)S(C)(=O)=O | 39.3%
78 | O=C(O)Cc1cccc(OCCCN(Cc2cccc(C(F)(F)F)c2Cl)CC(c2ccccc2)c2ccccc2)c1 | -0.116%

— the supplement of paper PMC5662767
